Assay outcomes as filed in PubChem.
Only some compounds are listed: those with a hit (about 4.7% of all), similar ones and a draw of the others.
SKKanGAS inh: SKKanGAS growth inhibition; S. pyogenes SKKanGAS, kanamycin growth, BacTiter-Glo, 6 h; 300,000 tested, 1.3% active; inhibition, % at 7.5 µM;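 active = mean replicate score, as percent of positive control median, at least 50; inconclusive = mean below 50 but one replicate at or above 50; inactive = mean and every replicate below 50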;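 also: strain carries kanamycin resistance gene driven by streptokinase promoter and grows in 40 µg/ml kanamycin; loss of luminescence reflects streptokinase promoter inhibition or plain growth inhibition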
PfHsp90 yeast 2: inhibits growth of yeast expressing Plasmodium falciparum Hsp90; 310,000 tested, 0.32% active; S. cerevisiae expressing PfHsp90, BacTiter-Glo ATP, 48 h; yeast lacking PDR1 and PDR3 efflux regulators; inhibition, % at 9.4 µM;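 active = every replicate shows inhibition above about 80%, whatever the replicate mean, limit read from the data; inconclusive = mean inhibition reaches the set limit but some replicate falls short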
tim10-1 inh: growth inhibitors of tim10-1 mutant yeast; S. cerevisiae tim10-1 ts strain growth, BacTiter-Glo, 24 h; inhibition, % at 20 µM; 330,000 tested, 2.2% active; AID 463190;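 active = inhibition of at least 40%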;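 also: mutant grown at 25 °C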
tim23-1 inh: inhibits growth of tim23-1 mutant yeast; 330,000 tested, 1.3% active; inhibition, % at 20 µM; S. cerevisiae tim23-1 growth, BacTiter-Glo luminescence, 24 h; AID 463212;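 active = growth inhibition of the mutant yeast at or above 50%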;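 also: temperature-sensitive mutant grown at 25 °C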
TIM10 inh: growth inhibitors of TIM10 yeast strain; S. cerevisiae TIM10 strain growth, BacTiter-Glo luminescence, 24 h; inhibition, % at 10 µM; 330,000 tested, 1.4% active; AID 463195;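 active = inhibition of 40% or more at the single tested concentration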;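 also: wild-type TIM10 isogenic control strain grown at permissive 25 °C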
Calb FLC: affects C. albicans growth with fluconazole; C. albicans CaCi-2 (fluconazole-resistant clinical isolate) + fluconazole, Alamar Blue growth, 48 h; growth inhibition, % (concentration not given with the values); 300,000 tested, 0.57% active;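 active = growth inhibition above about 58% in most replicates, limit read from the data, passing the limit was not always enough; inconclusive = exactly half the replicates above a set limit; inactive = most replicates below a set limit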;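 also: all wells also contain fluconazole at 8 µg/ml as a sub-toxic cotreatment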
tim23-1 confirm: confirmation of tim23-1 mutant yeast growth inhibitors; inhibition, % at 20 µM; shares compounds with tim23-1 inh; 4,400 tested, 83% active; S. cerevisiae tim23-1 growth, BacTiter-Glo luminescence, 24 h;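 active = inhibition above about 39% in either of two replicate wells at 20 µM, limit read from the data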;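 also: temperature-sensitive tim23-1 mutant grown at 25 °C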
Large screens that a line does not name were inactive (follow-up assays come after a bar, where shown).

Cc1cnc(NC(=O)c2sc(Nc3ccccc3)nc2N)o1	tim23-1 inh 53 | tim23-1 confirm 55
CC1(C)CC(=O)C(N=Nc2ccc(C(F)(F)F)cc2[N+](=O)[O-])=C(O)C1	tim23-1 inh 78 | tim23-1 confirm 78
COc1cccc(CNC(=O)CCCn2c(=S)[nH]c3cc4c(cc3c2=O)OCO4)c1	none
O=C(NC(=S)Nc1ccc(N2CCOCC2)cc1)c1ccccc1	none
CC(C)C(=O)NNC(=O)CN1CCN(c2nc(-c3ccccc3)cs2)CC1	none (no result: PfHsp90 yeast 2)
N#C/C(N)=C(/C#N)N=Cc1cccc(Cl)c1	tim23-1 inh 52 | tim23-1 confirm 52
COc1ccc(N2CCN(CCC(=O)c3ccc4ccccc4c3)CC2)cc1	tim23-1 inh 69 | tim23-1 confirm 57
CCOc1ccc2nc(NC(=O)c3ccco3)sc2c1	tim23-1 inh 55, Calb FLC inconclusive | tim23-1 confirm 57
O=c1oc2cc(O)c(Cl)cc2c2ccccc12	none
CC1(C)CC[C@]2(C(=O)O)[C@H](O)C[C@]3(C)C(=CCC4[C@@]5(C)C[C@H](O)[C@H](O)[C@@](C)(CO)C5CC[C@]43C)[C@@H]2C1 (stereo partly drawn)	none
Cc1ccc(NC(=S)N/N=C/c2c(Cl)cccc2Cl)c(C)c1	tim23-1 inh 51 | tim23-1 confirm 40
CCOc1cc(-c2nc3ccccc3s2)ccc1O	tim23-1 inh 59 | tim23-1 confirm inactive
Cc1cccc(C)c1NC(=O)CNC(=O)c1ccc2ccccc2n1	none (no result: SKKanGAS inh, Calb FLC)
COc1ccccc1CNS(=O)(=O)c1ccc2c(c1)NC(=O)C(C)S2 (stereo not drawn)	none
CCOC(=O)C1CCN(C(=O)c2cc3cc4ccc(C)cc4nc3o2)CC1	tim23-1 inh 58 | tim23-1 confirm 59
Cn1c(Sc2ccc(Cl)cc2)c(C=O)c2ccccc21	none
COc1ccc(C(CNC(=O)COc2cccc(C(F)(F)F)c2)N2CCCC2)cc1 (stereo not drawn)	none (no result: SKKanGAS inh, Calb FLC)
Brc1ccc(-n2cnc(-c3ccccc3)c2)cc1	tim23-1 inh 55 | tim23-1 confirm 51
COc1ccc(/C=c2\sc3nc(-c4ccccc4OC)nn3c2=O)c(OC)c1	none
Cc1ccccc1/C=C1\Oc2ccccc2C1=O	tim23-1 inh 54 (no result: SKKanGAS inh, Calb FLC) | tim23-1 confirm 57
CN(NC(=O)c1ccc(Cl)cc1)c1ncc(C(F)(F)F)cc1Cl	none
Cc1cc(F)ccc1S(=O)(=O)N(CC(=O)N1CCOCC1)CC(=O)N1CCOCC1	none (no result: SKKanGAS inh, PfHsp90 yeast 2, Calb FLC)
Cc1c(NC(=O)COc2c(F)c(F)c(F)c(F)c2F)c(=O)n(-c2ccccc2)n1C	none
COc1ccc(C2CC(c3ccc(Br)cc3)=NN2C(=O)CCC(=O)O)cc1OC (stereo not drawn)	tim23-1 inh 96 | tim23-1 confirm inactive
Cc1cccc(/N=C/c2c(O)ccc3oc4c(c23)CCCC4)n1	tim23-1 inh 70 | tim23-1 confirm 74
NC(=S)N/N=C/c1coc2ccc(Br)cc2c1=O	tim23-1 inh 78 | tim23-1 confirm 75
COc1ccc(-c2ccc(OC)c([C@H]3[C@@H]4C=CCC[C@@]4(C)C(=O)N3Cc3ccccc3)c2)cc1OC	none
CC(C)c1ccc(NC2CCCN(C(=O)CSc3nncn3C)C2)cc1 (stereo not drawn)	none
COc1ccc(S(=O)(=O)NCCC(=O)Nc2ccc(C)cc2)cc1	none
CC1=C(C#N)c2nc(N)c(C#N)c(C)c2/C1=C\c1ccc(OCC(=O)O)c(Cl)c1	tim23-1 inh 54 | tim23-1 confirm 49
Cc1ccc(CN2C(=O)C(=O)c3cc(C)ccc32)cc1	tim23-1 inh 79 (no result: SKKanGAS inh, Calb FLC) | tim23-1 confirm 84
CS(=O)(=O)N(CC(=O)NCCSCc1ccccc1)c1ccccc1F	none
COc1ccccc1C1CC(=O)Oc2cc(C)c(Cl)c(C)c21 (stereo not drawn)	tim23-1 inh 52 (no result: SKKanGAS inh, Calb FLC) | tim23-1 confirm 41
COc1ccc(N2C(=O)CC(N3CCN(c4cccc(Cl)c4)CC3)C2=O)cc1 (stereo not drawn)	none
COc1ccc(-c2csc(NC(CO)c3nc4ccccc4n3Cc3ccc(C)cc3)n2)cc1 (stereo not drawn)	none
Oc1ccc(Cl)cc1CNCc1ccc(F)c(F)c1	tim23-1 inh 53 (no result: SKKanGAS inh, Calb FLC) | tim23-1 confirm inactive
C[C@]12c3[nH]c4ccc(Cl)cc4c3CCN1C(=O)[C@@H](CC(=O)NCCc1ccccn1)C[C@@H]2C(=O)N1CCCCC1	none (no result: SKKanGAS inh, Calb FLC)
COc1ccc(CCC(=O)NCCS(=O)(=O)N2CCN(c3ccc(OC)cc3)CC2)cc1	none
O=C(/C=C/c1c[nH]c2ccccc12)c1cccc2ccccc12	tim23-1 inh 54 | tim23-1 confirm 62
